LANA-H2A inh: blocks KSHV LANA binding to histone H2A/H2B | cell-free LANA-H2A/H2B peptide, fluorescence polarization | AID 2629 | Q9QR71 | 320,000 compounds, 0.6% hits | inhibition, % (test concentration not listed); in the data active = inhibition mostly above about 10%, no sharp cut-off; inactive = mostly below about 6.7%
HDAC3 inh: human HDAC3 inhibition | O15379 | recombinant HDAC3, fluorogenic peptide/trypsin coupled, fluorescence | inhibition, % at 8.3 µM | 320,000 compounds, 0.15% hits | AID 2718; in the data active = inhibition above about 26%, passing the limit was not always enough
Target sequence (O15379 whole entry, looked up): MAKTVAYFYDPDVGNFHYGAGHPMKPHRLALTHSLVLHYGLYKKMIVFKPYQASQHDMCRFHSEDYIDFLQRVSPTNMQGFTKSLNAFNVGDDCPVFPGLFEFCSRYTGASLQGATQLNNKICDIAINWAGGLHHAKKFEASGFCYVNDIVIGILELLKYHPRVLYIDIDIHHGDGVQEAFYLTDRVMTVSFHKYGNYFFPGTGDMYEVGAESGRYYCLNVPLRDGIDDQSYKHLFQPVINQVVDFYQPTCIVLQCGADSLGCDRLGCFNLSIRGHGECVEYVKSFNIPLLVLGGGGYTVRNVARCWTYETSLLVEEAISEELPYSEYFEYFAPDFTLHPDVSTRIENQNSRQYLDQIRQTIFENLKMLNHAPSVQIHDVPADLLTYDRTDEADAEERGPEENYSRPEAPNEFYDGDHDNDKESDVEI
HTR2A ag: activates the mouse 5-HT2A serotonin receptor; P35363; CHO-K1 mHTR2A beta-arrestin complementation, luminescence; percent of 30 µM serotonin response; activation, % at 7.6 µM; 360,000 compounds, 0.66% hits;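 active = activation above a run cutoff, the mean activation of all tested compounds plus 3 SD, cut at about 14% in these data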;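 also: 0% = plate median of compound wells and 100% = 30 µM serotonin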
CTSL1 counter: cathepsin L1 inhibition, PFM18AAP counter-screen | recombinant F. hepatica cathepsin L1, Z-Leu-Arg-MCA fluorescence | inhibition, % at 5.96 µM | 300,000 compounds, 0.49% hits;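 active = inhibition above the mean of all tested compounds plus 3 SD, set per screening campaign, cut at about 17% in these data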;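 also: 0% = plate median of test compound wells and 100% = 1 µM Z-Phe-Ala-diazomethylketone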
The depositor's hits bear a star. Most compounds without a hit are left out; they make up all but 1.7% or so of the library.

Results for Cc1ccc(CCNC(=O)CCCn2nc(C)c3c(C)n(-c4ccc(C)cc4)nc3c2=O)cc1 ?
LANA-H2A inh: -7; HDAC3 inh: 10; HTR2A ag: -7; CTSL1 counter: 3

What do the screens show for `O=C(CC(c1ccco1)C1CCCCC1=O)c1ccccc1` (configuration not stated)?
LANA-H2A inh: 4; HDAC3 inh: 0; HTR2A ag: 9; CTSL1 counter: 52*

Results for Nc1cc(OC(=O)c2ccc(F)cc2)nn1S(=O)(=O)c1ccc(F)cc1 ?
LANA-H2A inh: 2; HDAC3 inh: 60*; HTR2A ag: -3; CTSL1 counter: -10

What do the screens show for `Cc1cccc(-c2cc3nc(-c4ccccc4)cc(N4CCC5(CC4)OCCO5)n3n2)c1`?
LANA-H2A inh: 2; HDAC3 inh: -37; HTR2A ag: 11; CTSL1 counter: 20*

Results for C=CCNc1ncnc2c1ncn2[C@H]1CN(CCOC)C[C@@H](CO)O1 ?
HTR2A ag: 0

Results for COC1=C(c2ccccc2)C(=O)c2ccccc2C1=O ?
LANA-H2A inh: 0; HDAC3 inh: 13; HTR2A ag: -2; CTSL1 counter: 13

How did CC(C)N(C(=O)c1ccc(Cc2cn(C)c3ccccc23)nc1)C(C)C do in these assays?
HTR2A ag: 7

How did Oc1c(C=Nc2ccc(Cl)cn2)sc2ccccc12 do in these assays?
LANA-H2A inh: 2; HDAC3 inh: 6; HTR2A ag: 0; CTSL1 counter: 0

How did COc1ccc(OCc2cc(C(=O)N3CCN(CC4CC4)CC3)no2)c(Cl)c1 do in these assays?
LANA-H2A inh: 26*; HDAC3 inh: 2; HTR2A ag: -9; CTSL1 counter: -2

How did CC(NC(=O)CCl)c1ccc(Cl)c(Cl)c1 (configuration not stated) do in these assays?
LANA-H2A inh: 3; HDAC3 inh: 9; HTR2A ag: -3; CTSL1 counter: 23*

How did Cc1ccc(C(=O)CCS(=O)(=O)c2ccc(F)cc2)cc1 do in these assays?
LANA-H2A inh: -2; HDAC3 inh: -2; HTR2A ag: 6; CTSL1 counter: 30*

How did CCOc1ccc(OCC)c(NC(=O)CN2CCN(CC(=O)NC(C)C)CC2)c1 do in these assays?
LANA-H2A inh: 14*; HDAC3 inh: 2; HTR2A ag: 2; CTSL1 counter: 3

What do the screens show for `O=C(O)CCc1ccc(-c2ccc(F)cc2)n1CC1CCCO1` (configuration not stated)?
LANA-H2A inh: 37*; HDAC3 inh: -16; HTR2A ag: -2; CTSL1 counter: 2

Results for COc1cccc(S(=O)(=O)N(C)C[C@@H]2OCc3cn(nn3)CCCC(=O)N([C@H](C)CO)C[C@H]2C)c1 ?
HTR2A ag: 0

How did CSCCC(NC(=O)C1CCC(C)CC1)C(=O)NCCN1CCOCC1 (configuration not stated) do in these assays?
LANA-H2A inh: 6; HDAC3 inh: 2; HTR2A ag: -2; CTSL1 counter: 38*

Results for Cc1ccc(CS(=O)(=O)Cc2ccc(C(=O)NC3CCCC3)o2)cc1 ?
LANA-H2A inh: 4; HDAC3 inh: 2; HTR2A ag: -1; CTSL1 counter: 3

What do the screens show for `Cc1ccc(-c2ccc(C#N)c(=O)n2CC(=O)N(C)C)cc1`?
LANA-H2A inh: 1; HDAC3 inh: -1; HTR2A ag: 4; CTSL1 counter: 3

How did CC(C)C(c1nnnn1C1CCCCC1)N1CCOCC1 (configuration not stated) do in these assays?
LANA-H2A inh: 19*; HDAC3 inh: 1; HTR2A ag: 9; CTSL1 counter: 5

How did COc1ccc(NC(=O)C(=O)NCCN2CCN(C(=O)c3cccs3)CC2)cc1 do in these assays?
LANA-H2A inh: 1; HDAC3 inh: -3; HTR2A ag: 1; CTSL1 counter: -1

How did CSCC(O)Cn1[nH]c(=O)c2cc(Cl)c(Cl)cc2c1=O (configuration not stated) do in these assays?
LANA-H2A inh: 16*; HDAC3 inh: 2; HTR2A ag: 5; CTSL1 counter: -2

How did CCOc1cc(N2CCOCC2)c(OCC)cc1NC(=O)COC(=O)[C@@H]1CCCN1S(=O)(=O)c1ccccc1F do in these assays?
LANA-H2A inh: -6; HDAC3 inh: 4; HTR2A ag: -4; CTSL1 counter: 80*

Results for COc1ccccc1CNC(=O)COc1ccc(S(=O)(=O)N2CCCC2)cc1 ?
LANA-H2A inh: -3; HDAC3 inh: -5; HTR2A ag: -1; CTSL1 counter: -4

Results for O=C(CCl)N1CCN(S(=O)(=O)c2ccc3ccccc3c2)CC1 ?
LANA-H2A inh: 2; HDAC3 inh: 5; HTR2A ag: -1; CTSL1 counter: 19*

Results for Cc1[nH]n(C2=NCCS2)c(=O)c1N=Nc1ccccc1 ?
LANA-H2A inh: -3; HDAC3 inh: 60*; HTR2A ag: -3; CTSL1 counter: 1

Screening data as filed in PubChem.
